Source: PubChem BioAssay
V-ATPase pH = regulators of yeast V-ATPase proton pumping, primary screen, pHLuorin cytosolic pH fluorescence; S. cerevisiae; response, % at 10 µM; 350,000 compounds, 0.37% hits; AID 504577, 2011; in the data active means response mostly above about 7.3%, no sharp cut-off; inactive means mostly below about 5.4%; further: actives read high
Efflux pump inh = inhibitors of Candida efflux pumps in yeast, primary screen, S. cerevisiae, Nile Red, multiplex | S. cerevisiae Candida pump triplex | inhibition, % at 10 µM | 330,000 compounds, 0.44% hits;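 active means plate passing quality check with inhibition over a set limit, or well fluorescence over plate mean plus 4 SD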;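 further: Nile Red retained in pooled yeast measured as flow cytometry median fluorescence; 0% = buffer negative control and 100% = Enniatin B positive control; higher means more Nile Red kept so more efflux inhibition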
AI-2 QS mod = Vibrio harveyi AI-2 quorum sensing modulators, primary screen, JMH597 strain, luminescence/OD600 ratio; 300,000 compounds, 0.4% hits; Vibrio harveyi JMH597 AI-2 luminescence/OD600 ratio, 9 h; stronger effect = lower value; strain lacks LuxN and CqsS sensors; 0 = neutral-control median; activity change, % at 7.5 µM; in the data active means activity change below about -75%, passing the limit was not always enough;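 further: luminescence divided by OD600 gain over 9 h not by final OD600 alone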
ATG4B inhibitor = ATG4B protease inhibitors, primary screen, biochemical, fluorescence, uHTS | Cysteine protease ATG4B (Homo sapiens), Q9Y4P1 | ATG4B cleavage of LC3-PLA2, NBD-HPC fluorescence, 1 h | inhibition, % at 8.33 µM | 340,000 compounds, 0.51% hits; in the data active means inhibition above about 40%
Target sequence (Q9Y4P1 whole entry, looked up): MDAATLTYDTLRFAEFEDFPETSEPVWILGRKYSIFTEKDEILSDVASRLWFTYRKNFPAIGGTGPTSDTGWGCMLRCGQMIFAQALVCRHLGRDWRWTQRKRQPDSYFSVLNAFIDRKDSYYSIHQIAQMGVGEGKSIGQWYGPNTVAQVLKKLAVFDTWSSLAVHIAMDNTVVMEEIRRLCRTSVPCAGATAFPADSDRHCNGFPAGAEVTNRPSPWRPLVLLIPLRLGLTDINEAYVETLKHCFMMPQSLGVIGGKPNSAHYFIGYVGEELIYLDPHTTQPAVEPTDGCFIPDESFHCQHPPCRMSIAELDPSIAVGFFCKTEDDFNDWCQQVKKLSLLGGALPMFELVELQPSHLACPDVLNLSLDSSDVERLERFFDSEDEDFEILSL
Mot1-301 SUMO = yeast Mot1-301 growth rescue at high temperature, primary screen, SUMOylation pathway inhibitor project, S. cerevisiae, ATP luminescence, 38.5C; S. cerevisiae Mot1-301 growth rescue; percent above DMSO median, 100 means doubled; growth rescue, % at 18.8 µM; 320,000 compounds, 1% hits; AID 2716, 2010;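 active means every valid replicate shows activation above 250% relative to neutral control wells; inactive means the rest, any valid replicate at or below 250%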;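 further: OY570 slx delta 5 strain wells were the positive control but not used for scaling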
V-ATPase pH SP = yeast V-ATPase proton pumping modulators, confirmation, S. cerevisiae, pH-sensitive GFP, second cherry-pick; shares compounds with V-ATPase pH; S. cerevisiae pHLuorin cytosolic pH, V-ATPase proton transport; response, % at 10 µM; 980 compounds, 2% hits; in the data active means response above about 24%;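 further: plate controls were vehicle wells for no effect and positive control wells for full effect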
Active calls of the source: *; / = no result given. Rows were chosen to be rich in hits. Some 2.5% of all compounds tested hit in one or more screens of this group.

SMILES | V-ATPase pH | Efflux pump inh | AI-2 QS mod | ATG4B inhibitor | Mot1-301 SUMO | V-ATPase pH SP
N=C1c2ccccc2CN1NC(=O)COc1ccc(Cl)cc1 | 11* | 0 | 33 | -5 | 1 | 1
O=C(NC(=S)Nc1cccc(NC(=O)c2ccccc2Cl)c1)c1cccs1 | 3 | -7 | -10 | 13 | 2 | /
CN(C)/C=N/c1sc2c(c1C#N)CCCC2 | 11* | 0 | 16 | -2 | 7 | 5
Cc1cc(=O)n(-c2ccc(Cl)cc2)c(=O)[nH]1 | 4 | 0 | 26 | 8 | -8 | -1
CCC(C)/C=C/C1=CC2=C(Cl)C(=O)C3(C)OC(=O)C(C(=O)C(C)C(C)O)C3C2=CO1 (configuration not stated) | 3 | 0 | 24 | -7 | -1 | /
Cc1ccc(Nc2nnc(C)c3ccccc23)c(C)c1 | 12* | 0 | 5 | -6 | 4 | 9
CCOc1ccc(N2C(=O)CC(SCCN)C2=O)cc1 (configuration not stated) | -2 | 0 | -49 | -4 | 10 | /
COc1ccc(C)cc1S(=O)(=O)NCC(c1ccc2c(c1)OCO2)N1CCOCC1 (configuration not stated) | 11* | 0 | -4 | 4 | -13 | -4
COc1ccc2nc(NN=C(C)c3ccccn3)cc(C)c2c1 | -3 | / | / | -1 | / | /
O=C1CC(=O)C(n2cncn2)C(c2ccc(Cl)cc2)C1 (configuration not stated) | 7.5* | 0 | 2 | 0 | -5 | 2
COc1ccccc1C(CC(=O)N1CCCC1)c1ccc2c(c1)OCO2 (configuration not stated) | 6.8* | 0 | 1 | -4 | 1 | -3
CC1CN(C2CCN(C(=O)c3ccccc3)CC2)CC(C)O1 (configuration not stated) | 9.3* | 0 | 6 | 4 | -12 | 1
O=C1C=C(NCc2ccc(Cl)cc2Cl)C2(CCCCC2)O1 | 10* | 0 | 7 | 20 | -4 | 4
O=C(Cn1c2ccc(F)cc2c2nc3n(c(=O)c21)CCS3)Nc1ccccc1C(F)(F)F | 0 | 0 | 13 | 1 | 7 | /
CSCCC(NC(=O)c1ccccc1)C(=O)N1CC=C(c2ccccc2)CC1 (configuration not stated) | 9.3* | 1 | 20 | 0 | 19 | 0
COc1ccc2c(c1)OC[C@H]1[C@H]2N2C(=O)c3cc(Cl)ccc3NC(=O)[C@@]2(C)[C@H]1c1ccccc1 | 2 | 0 | / | -8 | 157 | /
CC(=O)Nc1ccc2nc(CN3CCN(Cc4ccc(F)cc4)C(CCO)C3)ccc2c1 (configuration not stated) | 11* | 0 | 3 | -11 | -29 | 0
Cn1c(Cc2ccccc2)nnc1SCC(=O)Nc1ccc2c(c1)OCCO2 | -6 | 0 | 67 | -4 | -18 | /
CC1CN(C(=O)c2ccc(C(=O)c3ccccc3)cc2)CC(C)O1 (configuration not stated) | 11* | 0 | 11 | -8 | -6 | -2
Cc1ccc(S(=O)(=O)N2CCN(C(=O)COC(=O)CCOc3ccc(C(C)(C)C)cc3)CC2)cc1 | -3 | 0 | -11 | -7 | 6 | /
O=C(c1ccc(S(=O)(=O)N2CCCC2)cc1)N(c1ccc(F)cc1)C1C=CS(=O)(=O)C1 (configuration not stated) | -1 | 0 | 3 | -3 | -5 | /
Cc1ccc(NC(=O)COc2cccnc2[N+](=O)[O-])cc1S(=O)(=O)N1CCCCC1 | 57* | 0 | 21 | -5 | -6 | 3
O=C(CN1CCN(C(=O)CCC(=O)N2CCC(c3ccccc3)=N2)CC1)Nc1ccc(F)cc1 | 9 | / | / | -6 | / | /
CC(=O)c1nnn(-c2cccc(C#N)c2)c1C | 13* | 0 | 12 | -5 | 13 | -1
CCOC(=O)N1CCN(C(=O)c2cc3n(n2)C(C(F)(F)F)CC(c2ccc4c(c2)OCO4)N3)CC1 (configuration not stated) | 7.4* | -1 | 39 | 3 | -8 | -23
SMILES | V-ATPase pH | Efflux pump inh | AI-2 QS mod | ATG4B inhibitor | Mot1-301 SUMO | V-ATPase pH SP
CCc1noc(C)c1C(=O)N1CCN(S(=O)(=O)c2cccs2)CC1 | 7.1* | 0 | 12 | 1 | -4 | 1
O=C(NCCN1C(=O)S/C(=C\c2ccc(Cl)cc2)C1=O)c1ccc(F)c(S(=O)(=O)N2CCOCC2)c1 | 9.5* | 0 | 45 | -4 | 12 | -2
O=C(c1cccc(S(=O)(=O)N2CCCC2)c1)N1CCOCC1 | 3 | 0 | / | -10 | -12 | /
CN(c1ccc(OCC(=O)OCC(=O)Nc2ccc(F)cc2)cc1)S(=O)(=O)c1ccc(Cl)cc1 | 4 | 0 | 16 | -11 | -7 | /
Cc1c(CCC(=O)O)c(=O)oc2cc3occ(-c4ccc(F)cc4)c3cc12 | 6 | 0 | 32 | -1 | 8 | /
COc1ccc2c(c1)C(CC(=O)NN)CCC2 (configuration not stated) | 13* | / | / | 1 | / | 0
